Where “and” joins values, the source holds several entries; their conditions need not be identical. Equal entries are not always repeated. Among all 5,500 compounds or so, about 2,000 (36%) were called active. About 18% were inconclusive and are not listed. Rule as the data show it: active = normalized growth mostly below about 0.91 (no sharp cut-off); inconclusive = no clear call, values can overlap the other calls; inactive = mostly above about 0.92. The list shows a part of the results.
Experiment: chemical genetic growth profiling, strain panel (AID 1159580);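 also: tested at 20 µM; growth read once vehicle control cultures reached saturation at 30 °C; 1 = growth at the plate median or of vehicle wells; lower values mean less growth of the strain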
Settings: S. cerevisiae deletion strains, growth OD

Measured: normalized growth

O=C(CCBr)N1CCN(C(=O)CCBr)CC1
inactive: locus YAL013W, strain DEP1, stronger effect = lower value 1 | locus YAL021C, strain ccr4, stronger effect = lower value 1.02 | locus YAL026C, strain drs2, stronger effect = lower value 1.01 | locus YAL030W, strain snc1, stronger effect = lower value 1.02 | locus YBL061C, strain skt5, stronger effect = lower value 1.02 | locus YBR009C, strain hhf1, stronger effect = lower value 1.02 | locus YBR021W, strain FUR4, stronger effect = lower value 0.998 | locus YBR023C, strain chs3, stronger effect = lower value 1.03 | locus YBR171W, strain sec66, stronger effect = lower value 1.04 | locus YBR229C, strain ROT2, stronger effect = lower value 1 | locus YBR231C, strain swc5, stronger effect = lower value 1.02 | locus YBR279W, strain paf1, stronger effect = lower value 1.02 | locus YCL011C, strain gbp2, stronger effect = lower value 1.02 | locus YCL016C, strain dcc1, stronger effect = lower value 1.02 | locus YCL029C, strain bik1, stronger effect = lower value 1 | locus YCL061C, strain MRC1, stronger effect = lower value 1.01 | locus YCL069W, strain vba3, stronger effect = lower value 1.02 | locus YCR088W, strain abp1, stronger effect = lower value 1.01 | locus YDL005C, strain med2, stronger effect = lower value 1.02 | locus YDL035C, strain GPR1, stronger effect = lower value 1.01 | locus YDL040C, strain nat1, stronger effect = lower value 1.02 | locus YDL074C, strain BRE1, stronger effect = lower value 1 | locus YDL101C, strain DUN1, stronger effect = lower value 1.01 | locus YDL134C, strain PPH21, stronger effect = lower value 1.01 | locus YDL185W, strain tfp1, stronger effect = lower value 0.988 | locus YDL192W, strain arf1, stronger effect = lower value 1.01 | locus YDR001C, strain nth1, stronger effect = lower value 1.01 | locus YDR069C, strain doa4, stronger effect = lower value 1.02 | locus YDR101C, strain arx1, stronger effect = lower value 1.01 | locus YDR137W, strain rgp1, stronger effect = lower value 1.05 | locus YDR159W, strain sac3, stronger effect = lower value 1.01 | locus YDR162C, strain NBP2, stronger effect = lower value 1.01 | locus YDR195W, strain ref2 1.02 | locus YDR297W, strain sur2, stronger effect = lower value 1.02 | locus YDR318W, strain mcm21, stronger effect = lower value 0.996 | locus YDR334W, strain swr1, stronger effect = lower value 1.02 | locus YDR335W, strain msn5, stronger effect = lower value 1.02 | locus YDR388W, stronger effect = lower value 0.995 | locus YDR392W, strain spt3, stronger effect = lower value 1.03 | locus YDR502C, strain sam2, stronger effect = lower value 0.998 | locus YEL003W, strain gim4, stronger effect = lower value 1.02 | locus YEL037C, strain rad23, stronger effect = lower value 1.01 | locus YEL061C, strain CIN8 (second series), stronger effect = lower value 1.02 | locus YEL061C, strain CIN8, stronger effect = lower value 1 | locus YER015W, strain faa2, stronger effect = lower value 1.02 | locus YER016W, strain bim1, stronger effect = lower value 1.02 | locus YER110C, stronger effect = lower value 0.993 | locus YER111C, strain swi4, stronger effect = lower value 1.02 | locus YER155C, strain BEM2 (second series), stronger effect = lower value 1.02 | locus YER155C, strain BEM2, stronger effect = lower value 1.01 | locus YER167W, strain BCK2, stronger effect = lower value 1.01 | locus YFR010W, strain ubp6, stronger effect = lower value 1.01 | locus YGL078C, strain dbp3, stronger effect = lower value 0.995 | locus YGL086W, strain mad1, stronger effect = lower value 0.991 | locus YGL167C, strain pmr1, stronger effect = lower value 1.02 | locus YGL173C, strain kem1, stronger effect = lower value 1.02 | locus YGL227W, strain vid30, stronger effect = lower value 1.02 | locus YGL240W, strain doc1, stronger effect = lower value 1.02 | locus YGL248W, strain PDE1, stronger effect = lower value 1 | locus YGL253W, strain hxk2, stronger effect = lower value 1 | locus YGR135W, strain pre9, stronger effect = lower value 0.99 | locus YGR229C, strain SMI1, stronger effect = lower value 0.99 | locus YGR252W, strain gcn5, stronger effect = lower value 0.934 | locus YHR013C, strain ard1, stronger effect = lower value 1.04 | locus YHR027C, strain rpn1, stronger effect = lower value 1.01 | locus YHR030C, strain SLT2, stronger effect = lower value 1.01 and 1 | locus YHR079C, strain IRE1 (second series), stronger effect = lower value 0.995 | locus YHR079C, strain IRE1, stronger effect = lower value 0.997 | locus YHR094C, strain hxt1, stronger effect = lower value 0.996 | locus YHR129C, strain ARP1, stronger effect = lower value 1.01 | locus YHR142W, strain chs7, stronger effect = lower value 1.02 | locus YHR200W, strain rpn10, stronger effect = lower value 0.994 | locus YIL066C, strain RNR3, stronger effect = lower value 1.02 | locus YIL073C, strain SPO22, stronger effect = lower value 1.04 | locus YIL125W, strain kgd1, stronger effect = lower value 0.987 | locus YIR030C, strain dcg1, stronger effect = lower value 1 | locus YJL092W, strain hpr5, stronger effect = lower value 1.01 | locus YJL095W, strain BCK1 (second series), stronger effect = lower value 1.01 | locus YJL095W, strain BCK1, stronger effect = lower value 1.01 and 0.998 | locus YJL115W, strain asf1, stronger effect = lower value 1 | locus YJL129C, strain trk1, stronger effect = lower value 1.02 | locus YJL134W, strain LCB3, stronger effect = lower value 1.01 | locus YJL154C, strain vps35, stronger effect = lower value 1.02 | locus YJL164C, strain tpk1, stronger effect = lower value 1.02 | locus YJL166W, strain qcr8, stronger effect = lower value 1.02 | locus YJL168C, strain set2, stronger effect = lower value 0.998 | locus YJL187C, strain SWE1 (second series), stronger effect = lower value 1.02 | locus YJL187C, strain SWE1, stronger effect = lower value 1.02 | locus YJR043C, strain POL32, stronger effect = lower value 1.01
